Source: PubChem BioAssay (NCI)
Several values for one entry are separate records, joined by “and”; a condition that tells them apart may be missing. Identical values can stand only once. Compounds without any hit were thinned out: in the full panel of roughly 83,000, 20% have a hit.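 The test compound was applied at a single concentration to cells in 96-well plates for 48 hours, and percent growth was recorded.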 Activity calls are given as the source filed them. How the source made its calls: active means growth percent below 10; inactive means the rest.

Each compound was assayed on MDA-MB-468 breast (assay: NCI-60 one-dose screen, 48 h (100 = growth as untreated, 0 = no growth, -100 = all killed)). Conditions: 10 µM unless noted.

SMILES | growth
Cc1ncc(C(=O)Nc2ccc(CN3CCN(C)CC3)c(C(F)(F)F)c2)cc1C#Cc1c(N)ncc2ccc(F)cc12 | 48.2% (inactive)
O=C1c2c(c3c4cc(F)ccc4oc3c3[nH]c4ccccc4c23)C(=O)N1O | -5.83% (active)
Cc1ccc(-c2cc3nc(C(Cl)Cl)nc(-c4ccccc4)n3n2)cc1 | -16.4% (active)
COc1cccc(/C=N\NC(=O)c2ccncc2)c1O | 64.4% (inactive)
CN(C)c1ccc(/C=C2\C=C(c3ccccc3)N(CCc3ccccc3)C2=O)cc1 | 98.2% (inactive)
Cc1ccc(-c2cc3nc(C(Cl)Cl)nc(-c4ccco4)n3n2)cc1 | -41.3% (active)
CC(C)=CCc1ccc(O)c(=O)cc1C(C)C | -24.2% (active)
Cc1ccc2c(c1)C(=O)/C(=C/c1ncc([N+](=O)[O-])n1C)O2 | 52.4% (inactive)
CN(C)c1ccc(/C=N\NC(=O)c2ccc3nc(-c4ccc(Cl)cc4)[nH]c3c2)cc1 | 76.1% (inactive)
CCN1CCN(c2cc(C)nc(N(CCCNc3ccnc4cc(Cl)ccc34)Cc3ccc4c(c3)OCO4)n2)CC1 | -55.5% (active)
CCCCc1nc(Cl)c(C2CC(c3ccc(Cl)cc3)=NN2c2cc(Cl)cc(Cl)c2)[nH]1 (stereo not given) | 88.3% (inactive)
O=Nc1ccc(NO)c2ccccc12 | 73.7% (inactive)
O=C1c2ccccc2CCc2ccccc21 | 95.2% (inactive)
Cc1c(Nc2nnc(SCC(=O)Nc3sc4c(c3C#N)CCCC4)s2)c(=O)n(-c2ccccc2)n1C | 107% (inactive)
COc1cnc2c(c1)C(=O)c1c-2n(CCCn2ccnc2)c(=O)c2cc(Cl)ccc12 | -11.2% (active)
Cc1cc(Cl)nc(N(CCCNc2ccnc3cc(Cl)ccc23)Cc2ccccn2)n1 | 0.122% (active)
O=C1/C(=C/c2ccccc2F)CN(C(=O)C(Cl)Cl)C/C1=C\c1ccccc1F | -32.4% (active)
Cc1cc(C(=O)Nc2sc3c(c2C(N)=O)CCC(=O)C3)ccc1OCCN1CCCCC1 | 112% (inactive)
COc1cc(-c2nc(C(=O)Nc3ccc(C)cc3)nn2-c2ccc(F)c(F)c2)cc(OC)c1OC | 109% (inactive)
Cc1ccc2nc(Cl)c(-c3nc4ccccc4o3)cc2c1 | 100% (inactive)

SMILES | growth
COC(=O)C(C)[C@H]1CC[C@@H]2[C@]1(C)CC=C1[C@]23C=C[C@]2(C[C@@H](OC(C)=O)CC[C@]12C)C(C(=O)OC)C3C(=O)OC (stereo not given in full) | 94.1% (inactive)
CCNc1nc(S(=O)(=O)CC)nc2ccccc12 | 76.4% (inactive)
Nc1ncnc2c1ncn2C1OC(CO)C(O)C1O (stereo not given) | 116% (inactive) and -13.3% (active)
N#CCc1ncc(-c2ccc(C(F)(F)F)cc2)c(NC2CCCCCC2)n1 | 42.3% [100 µM] (inactive)
COC12C=C/C(=C(/C(=O)OCc3ccncc3)C(=O)CCCCCCCCC3(OC)C=C/C(=C(/C(=O)OCc4ccncc4)C(=O)CCCCCCCC1)O3)O2 | -39% (active)
COc1ccc2oc3cc(NCCN(C)C)ccc3c(=O)c2c1 | 103% (inactive) and 88.7% (inactive)
COc1cccc2c1C(=O)c1c(O)c3c(c(O)c1C2=O)C[C@@](O)(C(=O)CO)C[C@@H]3OC1C[C@H](N)[C@H](O)[C@H](C)O1 (stereo not given in full) | -68.8% (active)
N=C(N)c1ccc(-c2ccc(-c3ccc(Cl)cc3Cl)o2)nc1 | -33.8% (active)
CC(=O)OC[C@]12CC[C@@H]([C@@H](C)C(N)=O)[C@@H]1[C@H]1CC[C@@H]3[C@@]4(C)CC[C@H](OC(C)=O)C(C)(C)[C@@H]4CC[C@@]3(C)[C@]1(C)CC2 | -40.4% [100 µM] (active)
NS(=O)(=O)Oc1ccc(NC(=O)C2CCCCCC2)cc1 | 109% (inactive)
CC1=C(SCC(=O)OCCCCCC(C)C)C(=O)c2ccccc2C1=O | 65.5% (inactive)
COc1ccc(-n2c(/C=C/c3ccc(O)c(OC)c3)cc(/C=C/c3ccc(O)c(OC)c3)nc2=O)cc1 | 29% (inactive)
CC(O)(CO)c1ccccc1 (stereo not given) | 99.6% (inactive)
O=C1/C(=C/c2cccc(Br)c2)COc2ccc(O)cc21 | 53.1% (inactive)
COc1cc(C2CC(c3cccc(Nc4ccnc5cc(Cl)ccc45)c3)=NN2c2ccccc2)cc(OC)c1OC (stereo not given) | 82.1% (inactive)
Cn1ccc(=O)nc1 | 71.1% (inactive)
Nc1ccccc1-c1ccc([N+](=O)[O-])cc1 | 67.5% (inactive)
CN1c2ccccc2Sc2cc(C=C(C#N)C#N)ccc21 | -24.4% (active)
Cn1ccnc1C(=O)/C=C/c1ccc(CC(=O)Nc2ccc(F)cc2)cc1 | -4.62% (active)
C#CCNC(=O)[C@H](CC)[C@H]1CC[C@H](C)[C@H]([C@@H](C)[C@H](O)[C@H](C)C(=O)[C@H](CC)C2O[C@]3(C=CC(=O)[C@]4(CC[C@@](C)([C@H]5CC[C@](O)(CC)[C@H](C)O5)O4)O3)[C@H](C)C[C@@H]2C)O1 (stereo not given in full) | 9.34% (active)
